Measurements taken from PubChem BioAssay (EPA / NIEHS).
The source made the active and inactive calls. Rule for the calls: active = hit-call score of the fitted dose curve at least 0.9, where 1 is the maximum; inconclusive = response in the unintended direction; inactive = score below 0.9.

Assay: CCTE_Deisenroth_H295R-HTRF_384WELL_CTOX: Cytotoxicity Assessment in CCTE's H295R-HTRF Assay, Deisenroth Lab (AID 2284380)
Outline: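 Luminescent ATP viability readout (CellTiter-Glo 2.0), multiplexed on plates used for hormone sampling, after 48 h chemical exposure. Human H295R cells; final concentrations 0.001–100 uM in nine steps, technical triplicates, five experiments; DMSO baseline.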

C#C[C@]1(O)CC[C@H]2[C@@H]3CCC4=Cc5oncc5C[C@]4(C)[C@H]3CC[C@@]21C
outcome: inactive
